From PubChem BioAssay AID624167 (Sanford-Burnham Center for Chemical Genomics, 2012) come the findings set out here.

Each structure is given as a SMILES string.

This test is described as follows: Peg3 promoter luciferase inhibitors, potency, dose response, cell-based, HeLa, CREF/GAPDH counter-screen panel (AID 624167). The settings on record: CREF/GAPDH counter-screens; run 2, dose range 1, at 100 µM (top of the series).
As for `CC(=O)OC1CC[C@]2(C#N)[C@H]3CC[C@]4(C)[C@H](C5C=CC(=O)O5)CCC4(O)C3CCC2(O)C1` (stereo partly drawn), the inhibition was found to be 83.6%.
In the case of `CC(=O)OC1(C)CC(C)C(=O)C(C(O)CC2CC(=O)NC(=O)C2)C1` (stereo not drawn) it was 95.8%; in that of `COc1cc2nc(CN3CC=C(c4ccccc4)CC3)[nH]c(=O)c2cc1OC`, 59.5%.
Turning to `COC(COC(N)=O)C1=C(N2CC2)C(=O)C(C)=C(N2CC2)C1=O` (stereo not drawn), the inhibition was 89%.
In the case of `CC1=CC2/C=C(\C)CCC(O)C(O)/C=C/C(=O)C23C(=O)NC(CC(C)C)C3C1C` (stereo not drawn) it was 100%; in that of `CCC(c1nnnn1-c1ccc2c(c1)OCCO2)N1CCC(n2c(=O)[nH]c3ccccc32)CC1` (stereo not drawn), 100%; in that of `O=C(CSC1c2ccccc2-c2ccccc21)N/N=C/c1ccccc1O`, 53.7%.
With `C=Cc1cc(OC)c2c(c1)c(=O)oc1c2cc(OC)c2c(O)ccc(C3OC(C)C(O)C(C)(O)C3O)c21` (stereo not drawn), the inhibition was 40.5%.
